# The supplement of paper PMC8728848
# Shown is part of a subset that was picked to be rich in the strongest signals.
# B1: GST-Gap1 (Streptococcus parasanguinis), A1C3L5 (protein)
# chain: MFYFVPSWYNGQRQWYYDTPWWFRVKNRMTFDDSVNQVKMFLQGQEEIGLMILNYQPQLRYFLHKQNIFGIYYWSFFDDIQNITRSYTKIIHLKDLNWPEGCEFLYSPFAVVVRLKGEIFAIVNYAEDGNLHSVSFQKNGKVTKDYIFDDRGFLSSILYYDIDERPLYQDYLNINGVWQVREFLKKENDPTPILMINDFSDQTFSKKYYNGWEELIKERLAIFQNNHVENEDVFVLASDTQHNQLVSSIFKEHRKIYSFFGNRFNLENLGQDRISINDATFLVVDTEKNEELLRKTCENLVFKSIPIVRLSPFDSRLRLGHSQTVKEQIIYFHIDNIELDELYSVIAIILELMTLHLDIELRIVTFRQDFQLDLLKTWIIDFIKTNHFEDLLFKQISEGENEIEDEGEIELSRIAMECFTNENQIIKCLDTARLVIDLGIEPDLYTQIASISAGIPQINRVSSDYVIHQKNGLVISDISKLSSAIEFYFDGLFNWNEALIYAVRKMSDYTSGKILKQWKGMLKKK
# How the values were obtained:
# Test in all cases: glycan array binding signal (z-score within array); higher = stronger binding
# Settings in all cases: glycan notation: IUPAC condensed, linker removed
# [1] = target: Fuc(a1-2)Gal(b1-3)GlcNAc(b1-3)Gal(b1-4)Glc
# Outline: (§1)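 From the Consortium for Functional Glycomics database, 3228 arrays were curated, keeping only those whose protein sequence was available. Binding is given as a within-array Z-score averaged across arrays sharing a protein sequence and across linkers. Negative Z-scores can be read as non-binding.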
# [2] = target: Fuc(a1-2)Gal(b1-3)GlcNAc(b1-3)[Gal(b1-4)GlcNAc(b1-6)]Gal(b1-4)Glc
# Outline: as §1
# [3] = target: Fuc(a1-2)Gal(b1-3)[Fuc(a1-4)]GlcNAc(b1-2)Man(a1-3)[Fuc(a1-2)Gal(b1-3)[Fuc(a1-4)]GlcNAc(b1-2)Man(a1-3)]Man(b1-4)GlcNAc(b1-4)GlcNAc
# Outline: as §1
# [4] = target: Fuc(a1-2)Gal(b1-4)GlcNAc(b1-3)Gal(b1-4)GlcNAc
# Outline: as §1
# [5] = target: Fuc(a1-2)Gal(b1-4)[Fuc(a1-3)]GlcNAc(b1-3)GalNAc
# Outline: as §1
# [6] = target: Fuc(a1-2)Gal6S(b1-4)Glc
# Outline: as §1
# [7] = target: Fuc(a1-2)Gal6S(b1-4)Glc6S
# Outline: as §1
# [8] = target: Fuc(a1-2)[Gal(a1-3)]Gal(b1-3)GlcNAc
# Outline: as §1
# [9] = target: Fuc(a1-2)[GalNAc(a1-3)]Gal(b1-4)[Fuc(a1-3)]GlcNAc(b1-3)GalNAc
# Outline: as §1
# [10] = target: Fuc(a1-3)[GalNAc(b1-4)]GlcNAc
# Outline: as §1
# [11] = target: Gal(b1-3)Gal(b1-4)GlcNAc
# Outline: as §1
# [12] = target: Gal(b1-3)Gal(b1-4)GlcNAc(b1-2)Man(a1-3)[Gal(b1-3)Gal(b1-4)GlcNAc(b1-2)Man(a1-6)]Man(b1-4)GlcNAc(b1-4)GlcNAc
# Outline: as §1
# [13] = target: Gal(b1-3)GlcNAc(a1-6)Gal(b1-4)GlcNAc
# Outline: as §1
# [14] = target: Gal(b1-3)GlcNAc(b1-3)Gal(b1-4)GlcNAc(b1-2)[Gal(b1-3)GlcNAc(b1-3)Gal(b1-4)GlcNAc(b1-6)]Man(a1-6)[Gal(b1-3)GlcNAc(b1-3)Gal(b1-4)GlcNAc(b1-2)Man(a1-3)]Man(b1-4)GlcNAc(b1-4)[Fuc(a1-6)]GlcNAc
# Outline: as §1
# [15] = target: Gal(b1-3)GlcNAc(b1-3)Gal(b1-4)GlcNAc(b1-3)Gal(b1-4)GlcNAc(b1-2)[Gal(b1-3)GlcNAc(b1-3)Gal(b1-4)GlcNAc(b1-3)Gal(b1-4)GlcNAc(b1-6)]Man(a1-6)[Gal(b1-3)GlcNAc(b1-3)Gal(b1-4)GlcNAc(b1-3)Gal(b1-4)GlcNAc(b1-2)Man(a1-3)]Man(b1-4)GlcNAc(b1-4)[Fuc(a1-6)]GlcNAc
# Outline: as §1
# [16] = target: Gal(b1-3)GlcNAc(b1-6)GalNAc
# Outline: as §1
# [17] = target: Gal(b1-3)[GlcNAc(b1-6)]GalNAc
# Outline: as §1
# [18] = target: Gal(b1-3)[Neu5Ac(a2-6)]GalNAc
# Outline: as §1
# [19] = target: Gal(b1-3)[Neu5Ac(b2-6)]GalNAc
# Outline: as §1
# [20] = target: Gal(b1-4)GlcNAc(b1-2)[Gal(b1-4)GlcNAc(b1-4)]Man(a1-3)[Gal(b1-4)GlcNAc(b1-2)[Gal(b1-4)GlcNAc(b1-6)]Man(a1-6)]Man(b1-4)GlcNAc(b1-4)GlcNAc
# Outline: as §1
# [21] = target: Gal(b1-4)GlcNAc(b1-2)[Gal(b1-4)GlcNAc(b1-4)]Man(a1-3)[GlcNAc(b1-4)][Gal(b1-4)GlcNAc(b1-2)Man(a1-6)]Man(b1-4)GlcNAc(b1-4)GlcNAc
# Outline: as §1
# [22] = target: Gal(b1-4)GlcNAc(b1-3)Gal(b1-4)GlcNAc(b1-2)Man(a1-3)[Gal(b1-4)GlcNAc(b1-3)Gal(b1-4)GlcNAc(b1-2)Man(a1-6)]Man(b1-4)GlcNAc(b1-4)GlcNAc
# Outline: as §1
# [23] = target: Gal(b1-4)GlcNAc(b1-3)Gal(b1-4)GlcNAc(b1-2)Man(a1-3)[Gal(b1-4)GlcNAc(b1-3)Gal(b1-4)GlcNAc(b1-2)Man(a1-6)]Man(b1-4)GlcNAc(b1-4)[Fuc(a1-6)]GlcNAc
# Outline: as §1
# [24] = target: Gal(b1-4)GlcNAc(b1-3)Gal(b1-4)GlcNAc(b1-2)[Gal(b1-4)GlcNAc(b1-3)Gal(b1-4)GlcNAc(b1-6)]Man(a1-6)[Gal(b1-4)GlcNAc(b1-3)Gal(b1-4)GlcNAc(b1-2)Man(a1-3)]Man(b1-4)GlcNAc(b1-4)[Fuc(a1-6)]GlcNAc
# Outline: as §1
# [25] = target: Gal(b1-4)GlcNAc(b1-3)Gal(b1-4)GlcNAc(b1-3)GalNAc
# Outline: as §1
# [26] = target: Gal(b1-4)GlcNAc(b1-6)[Gal(b1-3)]GalNAc
# Outline: as §1
# [27] = target: Gal(b1-6)Gal
# Outline: as §1
# [28] = target: Gal3S(b1-4)GlcNAc
# Outline: as §1
# [29] = target: Gal3S(b1-4)[Fuc(a1-3)]Glc
# Outline: as §1
# [30] = target: GalNAc(a1-3)GalNAc
# Outline: as §1
binder,measurement,setting,value
B1,glycan array binding signal (z-score),[1],-0.291
same,glycan array binding signal (z-score),[2],0.111
same,glycan array binding signal (z-score),[3],0.383
same,glycan array binding signal (z-score),[4],-0.608
same,glycan array binding signal (z-score),[5],1.32
same,glycan array binding signal (z-score),[6],-0.647
same,glycan array binding signal (z-score),[7],-0.485
same,glycan array binding signal (z-score),[8],0.152
same,glycan array binding signal (z-score),[9],0.024
same,glycan array binding signal (z-score),[10],0.035
same,glycan array binding signal (z-score),[11],0.416
same,glycan array binding signal (z-score),[12],13.5
same,glycan array binding signal (z-score),[13],-0.654
same,glycan array binding signal (z-score),[14],2.25
same,glycan array binding signal (z-score),[15],3.43
same,glycan array binding signal (z-score),[16],0.494
same,glycan array binding signal (z-score),[17],-0.334
same,glycan array binding signal (z-score),[18],0.3
same,glycan array binding signal (z-score),[19],-0.046
same,glycan array binding signal (z-score),[20],-0.809
same,glycan array binding signal (z-score),[21],0.833
same,glycan array binding signal (z-score),[22],4.81
same,glycan array binding signal (z-score),[23],1.2
same,glycan array binding signal (z-score),[24],2.87
same,glycan array binding signal (z-score),[25],2.15
same,glycan array binding signal (z-score),[26],0.095
same,glycan array binding signal (z-score),[27],0.538
same,glycan array binding signal (z-score),[28],0.12
same,glycan array binding signal (z-score),[29],-0.553
same,glycan array binding signal (z-score),[30],-0.202
